Assay results reported in PubChem BioAssay (NCI).
Compounds without any hit were thinned out: in the full panel of roughly 79,000, 15% have a hit. A number with no mark means an inactive call. Rule as the data show it: active = growth inhibition above about 70%; inactive = the rest.

Experiment: NCI Yeast Anticancer Drug Screen. Data for the cln2 rad14 strain (AID 165);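 also: 0% = growth equal to vehicle treated cultures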
Conditions: S. cerevisiae cln2 rad14 strain, at 50.0 µM, stronger effect = higher value
Procedure, shortened: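 The screen exposed genetically defined yeast (cln2 rad14) to test compounds and scored growth inhibition relative to vehicle-treated controls.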

Row | Structure (SMILES) | growth inhibition [%]
1 | C1Cc2onc(-c3noc4c3CCC4)c2C1 | 22.6
2 | O=[N+]([O-])c1c(Cl)ncnc1Cl | -13.4
3 | CN(C)c1ccc2c(N(C)C)cc(N(C)C)nc2c1 | 20.4
4 | COc1cc(OC)c2cc(C(=O)c3ccc(C#N)cc3)c(=O)oc2c1 | 31
5 | COc1cc(C(=O)N2CCN(c3ccccc3)CC2)c2ccccc2n1 | 18.5
6 | COc1ccc(/C=N/NC(=O)COCC(=O)N/N=C/c2ccc(OC)cc2)cc1 | 2.5
7 | CN=S(=O)(OCCCCCOS(=O)(=NC)c1ccc(C)cc1)c1ccc(C)cc1 (stereo not drawn) | -43.4
8 | CCOC(=O)/C(C#N)=C\c1c[nH]c2ccccc12 | -1.2
9 | CN(C)Cc1ccccn1 | -5.75
10 | CCC(=O)C1C(=O)c2ccccc2C1=O | -13.8
11 | CCNCC(C)(C)O | 8.35
12 | COC(CCCl)c1ccc(Cl)cc1 (stereo not drawn) | -4.5
13 | COc1cccc(C(=O)NNC(=O)c2cccc3ccccc23)c1 | -10.4
14 | O=c1nc(Nc2cccc(Cl)c2)oc2cc(Cl)oc(=O)c12 | 19.6
15 | Cc1cccc(C)c1NC(=S)/N=C\c1c(O)[nH]c(=O)[nH]c1=O | -24.3
16 | CSc1cnc2ccccc2n1 | 13.1
17 | CC(=O)[C@@]1(O)CC[C@H]2[C@@H]3CC[C@@H]4CC(=O)CC[C@]4(C)[C@H]3[C@@H](O)C[C@@]21C | -51.6
18 | CC(C)=CCC[C@@H](C)[C@H]1CC[C@@]2(C)C3=C(CC[C@]12C)[C@@]1(C)CC[C@H](O)C(C)(C)[C@@H]1CC3 | 9.85
19 | CCOC(=O)c1cc(C)[nH]c(=O)c1C#N | -5.1

Row | Structure (SMILES) | growth inhibition [%]
20 | CCOc1ccc(NC(=S)N2CCC(CCCC3CCN(C(=S)Nc4ccc(OCC)cc4)CC3)CC2)cc1 | 14.9
21 | Oc1cc(O)c2c(c1)O[C@H](c1ccc(O)c(O)c1)[C@@H](O)C2 | 1.35
22 | CC1=CC(=Nc2ccc(N(C)C)cc2)C=C(C)C1=O | -38.1
23 | O=C(O)c1ccc([N+](=O)[O-])cc1S(=O)(=O)O | -22.9
24 | Cc1cc2nc(C)c(C)nc2cc1C | 7.75
25 | NC(=S)c1c(N)n(C2OC(CO)C(O)C2O)c2ncnc(N)c12 (stereo not drawn) | -3.15
26 | COC(c1ccc2c(c1)OCO2)C(C)Br (stereo not drawn) | -31.1
27 | CC(C)C(=O)OCCOc1ccc(C(C)(C)C)cc1 | -5.2
28 | CC(C)Sc1ncnc2nc[nH]c12 | -0.9
29 | O=C(CCCl)OCCOc1ccccc1 | 21.9
30 | O=C(c1ccccc1O)N1CCCC1 | 14.8
31 | Nc1ncnc(Nc2ccc(C(F)(F)F)cc2)n1 | 13.2
32 | Cc1cc2c(C(C)C)c(O)c(O)c(C=Nc3ccccc3[N+](=O)[O-])c2c(O)c1-c1c(C)cc2c(C(C)C)c(O)c(O)c(C=Nc3ccccc3[N+](=O)[O-])c2c1O | -21.8
33 | O=C(CCl)Nc1ccccc1SCc1cc(Cl)cc2c1OCOC2 | 22.9
34 | CN1CCN(C(=S)S)CC1 | 2.15
35 | Nc1ncnc2c1ncn2C1OC(CO)C2OC21 (stereo not drawn) | 12.5
36 | CCN(CC)CCOC(=O)Nc1c(C(C)C)cccc1C(C)C | 15.4
37 | O=S(=O)(O)c1cccc2cccnc12 | -14.6

Experiment: NCI Yeast Anticancer Drug Screen. Data for the bub3 strain (AID 167)
Conditions: S. cerevisiae bub3 mutant strain, at 50.0 µM, stronger effect = higher value
Procedure, shortened: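 Steps: expose the mutant yeast strain to compound; grow alongside vehicle-treated cultures; measure growth; express inhibition against the vehicle cultures.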

Row | Structure (SMILES) | growth inhibition [%]
38 | C1Cc2onc(-c3noc4c3CCC4)c2C1 | -14.2
39 | O=[N+]([O-])c1c(Cl)ncnc1Cl | -48.1
40 | CN(C)c1ccc2c(N(C)C)cc(N(C)C)nc2c1 | 2.95
41 | COc1cc(OC)c2cc(C(=O)c3ccc(C#N)cc3)c(=O)oc2c1 | 35.1
42 | COc1cc(C(=O)N2CCN(c3ccccc3)CC2)c2ccccc2n1 | 9.2
43 | CN=S(=O)(OCCCCCOS(=O)(=NC)c1ccc(C)cc1)c1ccc(C)cc1 (stereo not drawn) | -41.3
44 | CCOC(=O)/C(C#N)=C\c1c[nH]c2ccccc12 | 57.7
45 | CN(C)Cc1ccccn1 | -13.4
46 | CCC(=O)C1C(=O)c2ccccc2C1=O | 6.1
47 | COC(CCCl)c1ccc(Cl)cc1 (stereo not drawn) | -5.35
48 | COc1cccc(C(=O)NNC(=O)c2cccc3ccccc23)c1 | -34.2
49 | O=c1nc(Nc2cccc(Cl)c2)oc2cc(Cl)oc(=O)c12 | 36.5
50 | Cc1cccc(C)c1NC(=S)/N=C\c1c(O)[nH]c(=O)[nH]c1=O | -46.1
51 | CSc1cnc2ccccc2n1 | -0.85
52 | CC(=O)[C@@]1(O)CC[C@H]2[C@@H]3CC[C@@H]4CC(=O)CC[C@]4(C)[C@H]3[C@@H](O)C[C@@]21C | 11.1
53 | CC(C)=CCC[C@@H](C)[C@H]1CC[C@@]2(C)C3=C(CC[C@]12C)[C@@]1(C)CC[C@H](O)C(C)(C)[C@@H]1CC3 | 11.7

Row | Structure (SMILES) | growth inhibition [%]
54 | CCOC(=O)c1cc(C)[nH]c(=O)c1C#N | 4.55
55 | CCOc1ccc(NC(=S)N2CCC(CCCC3CCN(C(=S)Nc4ccc(OCC)cc4)CC3)CC2)cc1 | -9.05
56 | Oc1cc(O)c2c(c1)O[C@H](c1ccc(O)c(O)c1)[C@@H](O)C2 | -6.45
57 | CC1=CC(=Nc2ccc(N(C)C)cc2)C=C(C)C1=O | 20.2
58 | O=C(O)c1ccc([N+](=O)[O-])cc1S(=O)(=O)O | -8.4
59 | Cc1cc2nc(C)c(C)nc2cc1C | -25.7
60 | COC(c1ccc2c(c1)OCO2)C(C)Br (stereo not drawn) | -8.9
61 | CC(C)Sc1ncnc2nc[nH]c12 | 18.9
62 | O=C(CCCl)OCCOc1ccccc1 | -18.5
63 | Nc1ncnc(Nc2ccc(C(F)(F)F)cc2)n1 | 25.6
64 | O=C(CCl)Nc1ccccc1SCc1cc(Cl)cc2c1OCOC2 | 13.6
65 | CN1CCN(C(=S)S)CC1 | 3.5
66 | Nc1ncnc2c1ncn2C1OC(CO)C2OC21 (stereo not drawn) | -5.95
67 | CCN(CC)CCOC(=O)Nc1c(C(C)C)cccc1C(C)C | 13
68 | O=S(=O)(O)c1cccc2cccnc12 | 10.4
